Out of some 390,000 compounds screened, about 2,600 (0.67%) were called active. This is one part of a sample in which actives are shown more often than they occur. Values without a mark were called inactive.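 The calls were made as follows: active = mean inhibition of replicates at least 50% and at least half of replicates each reaching 50%; inconclusive = half or more replicates reach 50% but mean below 50%; inactive = the rest.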

In general, inhibition refers to the drop in the measured response relative to a control, in per cent.

The target in the test is Transforming acidic coiled-coil-containing protein 3 (Homo sapiens) (UniProt Q9Y6A5). Briefly: disruptors of ARNT/TACC3 protein interaction, primary screen, biochemical, AlphaScreen, single concentration (AID 623870).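 Also: 0% = complete ARNT plus TACC3 wells and 100% = ARNT alone without TACC3.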 The conditions noted are these: AlphaScreen His-ARNT PAS-B/GST-TACC3 binding, luminescence; at 9.99 µM; active compounds read high; TACC3 fragment carries E629A point mutation.
As for `C#CCOCCOCCOCCNc1nc(N2CCN(C(=O)CCCCCCCCCCNC(=O)[C@H]([C@@H](C)CC)n3cc(CCCCN=C(N)N)nn3)CC2)nc(N2CCN(C(=O)CCCCCCCCCCNC(=O)[C@H](CO)n3cc(CCCSC)nn3)CC2)n1`, the inhibition is 9.17%. The same measure for `Cn1c(N)c(C(=O)COC(=O)c2ccc3ccccc3c2)c(=O)n(C)c1=O`: -4.71%.

As to `C/C=C/c1ccc2c(c1)O[C@@H](CN(C)C(=O)Cc1ccccn1)[C@@H](C)CN([C@H](C)CO)S2(=O)=O`, the inhibition was -2.68%. In the case of `ON=C1/C(=N\O)CC2(C/C1=N/O)OCCO2`, the inhibition was 59% (active). Consider `C[C@H]1CN([C@@H](C)CO)C(=O)c2cc(N(C)C)ccc2O[C@@H]1CN(C)C(=O)Nc1ccc2c(c1)OCO2`, for which the inhibition is 12.1%. With `C[C@H](CO)N1C[C@H](C)[C@H](CN(C)C)Oc2ccc(NC(=O)Cc3ccccc3)cc2CC1=O`, the inhibition was -9.42%.

For the compound `O=C(c1ccccc1)c1cccn1CC(=O)N1CCN(c2ccc(F)cc2)CC1`, the inhibition was 1.56%.

As to `Cc1ccc(S(=O)(=O)Nc2ccc3c(c2)C(=O)N([C@H](C)CO)C[C@H](C)[C@H](CN(C)C(=O)NC(C)C)OCCCC[C@@H](C)O3)cc1`, the inhibition is -2.46%. The same measure for `O=C(CN1C(=O)COc2ccccc21)Nc1ccc(F)cc1`: 55.9% (active).

Consider `Cc1ccc(S(=O)(=O)N(C)C[C@@H]2Oc3c(NC(=O)c4nc5ccccc5s4)cccc3C(=O)N([C@H](C)CO)C[C@@H]2C)cc1`, for which the inhibition was 9.91%. On to `NS(=O)(=O)c1ccc(CNC(=O)c2cnccn2)cc1`, for which the inhibition is 6.45%.

For `CNC[C@@H]1Oc2ccc(NC(=O)C3CCCCC3)cc2CC(=O)N([C@@H](C)CO)C[C@H]1C`, the inhibition is -6.19%. The same measure for `O=C(Cc1ccncc1)NCC[C@H]1CC[C@@H](NC(=O)Nc2ccc(Cl)cc2)[C@@H](CO)O1`: 13.7%.

In the case of `O=C(N[C@@H]1CC[C@H](CCn2cc(-c3ccccn3)nn2)O[C@@H]1CO)c1ccccc1`, the inhibition is 87.5% (active). The same measure for `Cc1noc(C)c1S(=O)(=O)N(C)C[C@H]1OCCCC[C@@H](C)Oc2ccc(NC(=O)c3ccccc3)cc2C(=O)N([C@@H](C)CO)C[C@H]1C`: -4.16%.

As to `Cc1cc(C(=O)Nc2ccc3c(c2)C(=O)N(C)[C@@H]2CC[C@@H](CC(=O)NC4CCCC4)O[C@@H]2CO3)no1`, the inhibition was -5.47%. The same measure for `CCOC(=O)C1CCN(C(=O)C2CCN(S(=O)(=O)CC)CC2)CC1`: -3.42%.

Consider `COc1ccc(C#Cc2cnc3c(c2)C(=O)N([C@H](C)CO)C[C@H](C)[C@H](CN(C)C(=O)CC2CC2)O3)cc1`, for which the inhibition is 3.95%. The same measure for `CNC(=O)C[C@@H]1CC[C@@H]2[C@H](COc3ccc(NC(=O)Nc4ccccc4)cc3C(=O)N2C)O1`: -2.84%; for `NC(=O)C1CCN(C(=O)COc2cccc3cccnc23)CC1`: -5.01%; for `O=C(C[C@H]1C[C@H]2c3cc(NC(=O)Nc4ccccc4F)ccc3O[C@H]2[C@H](CO)O1)NCc1ccccn1`: -10.9%. The same measure for `C[C@@H]1CN([C@@H](C)CO)C(=O)c2cccc(NS(=O)(=O)c3cn(C)cn3)c2O[C@H]1CN(C)Cc1ccc(Cl)c(Cl)c1`: 4.82%; for `O=C(c1cccs1)N(C(=O)c1cccs1)c1ccccn1`: 0.575%; for `CN(C)C(=O)c1cccc(-c2ccc3c(c2)[C@H]2[C@H](CCN2C(=O)Cc2ccccc2)[C@H](CO)N3)c1`: -7.24%. The same measure for `c1ccc(-c2noc(-c3cccs3)n2)nc1`: 48.9% (active); for `C/C(=N\NC(=O)Cc1ccc(Cl)cc1)c1ccccn1`: 28.6% (active).

As for `CN(C)C(=O)[C@@H]1[C@@H](CO)[C@@H]2Cn3c(cccc3=O)[C@H]1N2CC1CCCCC1`, the inhibition is 10.9%.

`Cc1ccc(NC(=O)CSc2nn3c(=O)c(C)nnc3s2)cc1Cl`: the inhibition was 56.2% (active). The same measure for `CC1(c2ccc(Cl)cc2Cl)NC(=O)N(CC(=O)Nc2cccnc2Cl)C1=O` (stereo unspecified): 0.909%; for `O=C(CN1C(=O)COc2ccc(Cl)cc21)Nc1ccc(N2CCOCC2)cc1`: 2.76%. The same measure for `C[C@@H]1CN([C@@H](C)CO)C(=O)Cc2cc(NC(=O)Nc3ccc(F)cc3)ccc2O[C@@H]1CN(C)C(=O)NC1CCCCC1`: 0.811%; for `CC(Nc1nc(C(F)(F)F)nc2ccccc12)c1cccs1` (stereo unspecified): -5.59%. The same measure for `O=S(=O)(c1ccccc1)N1C[C@@H]2[C@H](c3ccccc31)[C@H](CO)N2Cc1ccccn1`: 32.5% (active). As for `O=C(C[C@H]1CC[C@H]2[C@@H](COC[C@@H](O)CN2Cc2ccccc2F)O1)NCc1ccccc1F`, the inhibition is -10%. `CN1c2ccc(-c3cccc(C#N)c3)cc2[C@H]2[C@H](CCN2S(=O)(=O)c2cccc(F)c2)[C@@H]1CO`: the inhibition is -10.1%.

For `C[C@@H]1CN([C@@H](C)CO)C(=O)Cc2cc(NC(=O)Nc3ccc(F)cc3)ccc2O[C@@H]1CN(C)S(=O)(=O)c1ccccc1`, the inhibition is 2.95%. The same measure for `O=C(CCNc1n[nH]c(=O)[nH]c1=O)N/N=C\c1ccc(Br)cc1`: 1.48%.

In the case of `Cc1cc(C(=O)OCC(=O)NCc2ccco2)c(C)n1-c1ccccc1`, the inhibition is -8.94%.

Consider `O=C(COC(=O)CSc1nnc(-c2ccc(Cl)cc2)o1)Nc1cc(Cl)cc(Cl)c1`, for which the inhibition was 2.05%.

In the case of `COc1ccc2ccccc2c1CNCc1ccccn1`, the inhibition is 55.2% (active). For the compound `CCCc1[nH]nc2c1C(c1ccc(Br)s1)C(C#N)=C(N)O2` (stereo unspecified), the inhibition is 3.43%. The same measure for `CCOC(=O)c1cn[nH]c1NC(=S)Nc1ccccc1`: -4.6%; for `CCn1cc(/C=C2/SC(=S)NC2=O)c(C)n1`: 23.8% (active); for `CC(=O)N(C)C[C@H]1Oc2cc(-c3ccc(C)cc3)ccc2S(=O)(=O)N([C@@H](C)CO)C[C@@H]1C`: -9.76%. Turning to `O=C(Nc1cc(F)ccc1F)N1C[C@H]2[C@@H](c3ccccc31)[C@@H](CO)N2CC1CCCC1`, the inhibition was -1.12%.

As for `CO[C@H]1CN(C)C(=O)c2cc(NC(=O)Nc3cccc(F)c3)ccc2OC[C@H](C)N(C(C)=O)C[C@H]1C`, the inhibition was 28%.

These data come from PubChem BioAssay AID623870 (Broad Institute, 2012).
